Assay [1] can be described thus: qHTS assay to identify small molecule agonists of the sonic hedgehog signaling (Shh) pathway (AID 1259368).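 Also: NIH/3T3-derived 3T3Gli1-Luc cells carrying a stable Gli1-driven firefly luciferase reporter; series mostly up to about 92 µM; nearly all actives have a fitted effect of over 15% in size.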 In outline:
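Stable NIH/3T3 Gli1-Luc reporter clone; 24 hr cpd exposure after a 4 hr settling period; luminescence endpoint.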
A general note: Quantitative high-throughput screening tests each substance at several concentrations.

Assay [2] is described as follows: qHTS assay to identify small molecule antagonists of the sonic hedgehog signaling (Shh) pathway (AID 1259369). Also: nearly all actives have a fitted effect of over 45% in size. Also: potency is read from the fitted curve at half-maximal effect. The procedure, abridged: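 Gli1 transcriptional reporter (firefly Luc) in NIH/3T3 background, conditioned-medium activated. 24hr exposure, luminescence endpoint.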
Assay [3] addresses Estrogen receptor beta (Homo sapiens) (UniProt Q92731). The experiment in a line: qHTS assay to identify small molecule agonists of the estrogen receptor beta (ER-beta) signaling pathway (AID 1259377; active = well fitted activation curve with a large enough effect in the signal ratio in the repeat runs, not every such curve was filed as active; the % refers to the signal ratio). The procedure, abridged:
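Screening used GripTite ER-beta-UAS-bla cells held in 2% charcoal-stripped FBS medium. After overnight (16 hr) compound incubation at 37C, beta-lactamase activity was detected with a FRET substrate by fluorescence.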

Assay [4] in a line: qHTS assay to identify small molecule agonists of the androgen receptor (AR) signaling pathway in the presence of an antagonist - cell viability counter screen (AID 1259379; active = well fitted curve in the direction sought with a large enough effect in the repeat runs; an effect the other way counts as inactive or inconclusive;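 also: MDA-kb2 human breast cancer cells carrying an MMTV luciferase reporter; series mostly up to about 92 µM; nearly all actives have a fitted effect of over 25% in size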). The procedure, abridged: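 Counter screen for cell viability run in parallel with the AR agonist-mode luciferase assay. MDA-kb2 cells were co-treated with nilutamide (3.0uM final) and compounds, then incubated 16 hr at 37C, and CellTiter-Fluor fluorescence was measured.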

Assay [5] is described as follows: qHTS assay to identify small molecule agonists of the estrogen receptor beta (ER-beta) signaling pathway - cell viability counter screen (AID 1259380; active = well fitted curve in the direction sought with a large enough effect in the repeat runs; an effect the other way counts as inactive or inconclusive; also: nearly all actives have a fitted effect of over 30% in size). The procedure, abridged:
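In this qHTS counter screen, HEK293T cells carrying an ER-beta/UAS beta-lactamase reporter, grown in 2% charcoal-stripped FBS, received compound for 16 hr; ATP-based CellTiter-Glo luminescence was then read after 30 min at room temperature.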

For assay [6], the target named is Androgen receptor (Homo sapiens) (UniProt P10275). Briefly: qHTS assay to identify small molecule agonists of the androgen receptor (AR) signaling pathway in the presence of an antagonist (AID 1259381). Also: nearly all actives have a fitted effect of over 15% in size. In outline:
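AR antagonist background: nilutamide 3.0uM final. Cell line: MDA-kb2, MMTV-driven luciferase, responsive to both AR and GR. Exposure 16hr, 37C, no CO2; ONE-Glo luminescence.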

Assay [7] in a line: qHTS assay to identify small molecule antagonists of the estrogen receptor beta (ER-beta) signaling pathway - cell viability counter screen (AID 1259382; active = well fitted curve in the direction sought with a large enough effect in the repeat runs; an effect the other way counts as inactive or inconclusive; also: series mostly up to about 92 µM; nearly all actives have a fitted effect of over 55% in size). The procedure, abridged:
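HEK293T ER-beta-UAS-bla, 2% charcoal-stripped FBS; compounds + 1nM E2 16 hr 37C; CellTiter-Glo luminescence, 30 min RT.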

For assay [8], the target named is Estrogen receptor (Homo sapiens) (UniProt P03372). The experiment in a line: qHTS assay to identify small molecule agonists of the estrogen receptor alpha (ER-alpha) signaling pathway in the presence of an antagonist (AID 1259383). Also: nearly all actives have a fitted effect of over 15% in size. Also: potency is read from the fitted curve at half-maximal effect. As to activation: top concentration of the series differs between compounds. The procedure, abridged: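 ER-alpha agonism measured under antagonist challenge: 10.0nM ICI-182,780 (final) plus compound, 15 concentrations, 22hr, VM7Luc4E2 ERE-luciferase cells. Read by luminescence.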
Chain of Estrogen receptor (Homo sapiens) (P03372 whole entry, looked up): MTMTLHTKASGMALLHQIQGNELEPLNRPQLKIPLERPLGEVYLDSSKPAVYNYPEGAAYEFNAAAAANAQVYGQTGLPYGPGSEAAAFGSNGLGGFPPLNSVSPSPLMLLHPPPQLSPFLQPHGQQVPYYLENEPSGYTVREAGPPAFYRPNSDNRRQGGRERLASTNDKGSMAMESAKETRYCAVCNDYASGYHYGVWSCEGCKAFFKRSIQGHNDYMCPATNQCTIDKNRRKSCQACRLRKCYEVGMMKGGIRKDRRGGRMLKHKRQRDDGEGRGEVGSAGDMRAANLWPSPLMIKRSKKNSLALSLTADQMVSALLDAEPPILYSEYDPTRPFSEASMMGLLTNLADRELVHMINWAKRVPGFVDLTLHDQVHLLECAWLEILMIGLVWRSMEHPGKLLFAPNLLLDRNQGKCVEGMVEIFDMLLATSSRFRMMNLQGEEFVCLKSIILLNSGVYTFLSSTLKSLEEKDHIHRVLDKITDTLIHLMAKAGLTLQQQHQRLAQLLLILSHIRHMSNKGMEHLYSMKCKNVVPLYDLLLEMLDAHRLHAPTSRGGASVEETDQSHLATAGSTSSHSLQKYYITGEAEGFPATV

The nature of assay [9]: qHTS assay to identify small molecule agonists or antagonists of the thyroid stimulating hormone receptor (TSHR) signaling pathway - wild type cell line counter screen (AID 1259384). In outline: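 Wild-type Hek293 cells, 800/well, 18 h at 37C, then compound with Ro20-1724 for 30 min RT. cAMP by HTRF (cAMP-d2/anti-cAMP cryptate), 1 h RT, fluorescence read. 15 concentrations, triplicates.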

Assay [10] concerns the target Thyrotropin receptor (Homo sapiens) (UniProt P16473). Briefly: qHTS assay to identify small molecule antagonists of the thyroid stimulating hormone receptor (TSHR) signaling pathway (AID 1259385). Also: nearly all actives have a fitted effect of over 20% in size. The procedure, abridged:
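TSHR-HEK293 cells (800/well) plated 18 h, then compounds with Ro20-1724 and TSH at 1.5 ng/mL final, 30 min at room temperature. cAMP quantified by HTRF (cAMP-d2/anti-cAMP-cryptate, 1 h); 15 concentrations in triplicate.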

A short description of assay [11]: qHTS assay to identify small molecule agonists of the estrogen receptor alpha (ER-alpha) signaling pathway in the presence of an antagonist - cell viability counter screen (AID 1259386; active = well fitted curve in the direction sought with a large enough effect in the repeat runs; an effect the other way counts as inactive or inconclusive;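 also: series mostly up to about 92 µM; cells exposed to compounds for 22 h at 37 °C before the viability read; nearly all actives have a fitted effect of over 30% in size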). In outline:
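Steps: 5-day stripped-FBS culture; seed and incubate 24hr; add ICI-182,780 (10.0nM final); pin 15-point compound titration; incubate 22hr at 37C; add CellTiter-Fluor at 21hr; read fluorescence.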

The target in assay [12] is Progesterone receptor (Homo sapiens) (UniProt P06401). The experiment in a line: qHTS assay to identify small molecule agonists of the progesterone receptor (PR) signaling pathway (AID 1346784). Also: nearly all actives have a fitted effect of over 30% in size. The procedure, abridged: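 Seed PR-UAS-bla HEK 293T cells (2% charcoal-stripped FBS), incubate 6 hr at 37C; add compounds in DMSO, 16 hr at 37C; add LiveBLAzer B/G substrate, 2 hr RT; read fluorescence intensity.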
Chain of Progesterone receptor (Homo sapiens) (P06401 whole entry, looked up): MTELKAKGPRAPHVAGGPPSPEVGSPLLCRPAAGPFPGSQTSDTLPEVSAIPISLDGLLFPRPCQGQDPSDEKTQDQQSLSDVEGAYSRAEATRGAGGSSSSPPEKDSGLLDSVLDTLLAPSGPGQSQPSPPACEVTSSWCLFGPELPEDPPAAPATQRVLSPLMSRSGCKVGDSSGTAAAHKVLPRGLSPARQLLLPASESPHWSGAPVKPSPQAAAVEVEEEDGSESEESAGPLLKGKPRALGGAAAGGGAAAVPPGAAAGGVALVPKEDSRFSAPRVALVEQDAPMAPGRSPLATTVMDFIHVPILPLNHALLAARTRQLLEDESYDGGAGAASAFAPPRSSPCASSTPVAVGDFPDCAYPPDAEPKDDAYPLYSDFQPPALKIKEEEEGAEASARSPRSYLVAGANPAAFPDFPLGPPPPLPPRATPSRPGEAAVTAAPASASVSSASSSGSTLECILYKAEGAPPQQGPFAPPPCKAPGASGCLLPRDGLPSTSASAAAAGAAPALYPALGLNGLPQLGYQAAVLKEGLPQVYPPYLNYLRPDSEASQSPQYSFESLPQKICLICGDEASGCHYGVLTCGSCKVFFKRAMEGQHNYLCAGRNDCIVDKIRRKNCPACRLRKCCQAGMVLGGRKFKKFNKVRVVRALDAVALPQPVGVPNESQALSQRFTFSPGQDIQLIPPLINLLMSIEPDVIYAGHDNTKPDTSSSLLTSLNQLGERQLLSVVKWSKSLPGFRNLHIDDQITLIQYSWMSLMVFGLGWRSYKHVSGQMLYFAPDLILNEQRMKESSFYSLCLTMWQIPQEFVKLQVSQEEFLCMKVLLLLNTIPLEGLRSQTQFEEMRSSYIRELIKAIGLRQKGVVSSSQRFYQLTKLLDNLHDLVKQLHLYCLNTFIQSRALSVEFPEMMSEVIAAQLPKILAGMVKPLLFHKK

Assay [13] has the same target. Briefly: qHTS assay to identify small molecule antagonists of the progesterone receptor (PR) signaling pathway (AID 1346795; active = well fitted inhibition curve with a large enough effect in the signal ratio in the repeat runs, not every such curve was filed as active; the % refers to the signal ratio; also: potency is read from the fitted curve at half-maximal effect). The procedure, abridged:
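Screening used a GripTite HEK293T line with PR-responsive UAS-beta-lactamase. Cells were challenged with compound in the presence of 1 nM R5020 final for 16 hr at 37C; B/G FRET substrate, 2 hr room temperature, fluorescence.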

Assay [14] is described as follows: qHTS assay to identify small molecule antagonists of the progesterone receptor (PR) signaling pathway - cell viability counter screen (AID 1346798; active = well fitted curve in the direction sought with a large enough effect in the repeat runs; an effect the other way counts as inactive or inconclusive; also: series mostly up to about 92 µM; nearly all actives have a fitted effect of over 50% in size). The procedure, abridged:
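Measures cytotoxicity in parallel with the PR antagonist reporter read: HEK293T PR-UAS-bla cells get compound and R5020 for 16 hr, and remaining viable cells are quantified by CellTiter-Glo luminescence.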

Assay [15] in a line: qHTS assay to identify small molecule agonists of the progesterone receptor (PR) signaling pathway - cell viability counter screen (AID 1346799). Also: nearly all actives have a fitted effect of over 45% in size. In outline:
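Using the same plates as the PR reporter screen, HEK293T PR-UAS-bla cells received compounds for 16 hr at 37C and were then lysed with CellTiter-Glo; luminescence was read 30 min later at room temperature.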

A short description of assay [16]: qHTS assay to identify small molecule antagonists of the TGF-beta/Smad signaling pathway - cell viability counter screen (AID 1346824; active = well fitted curve in the direction sought with a large enough effect in the repeat runs; an effect the other way counts as inactive or inconclusive; also: nearly all actives have a fitted effect of over 50% in size). In outline:
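SBE-bla HEK 293T cells, incubated overnight, then compound plus 0.25 ng/mL TGF-beta1 (stock added) for 5 hr at 37 C. Viability was read in the same wells by CellTiter-Glo luminescence after 30 min at room temperature.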

Assay [17] is described as follows: qHTS assay to identify small molecule agonists of the TGF-beta/Smad signaling pathway - cell viability counter screen (AID 1346829; active = well fitted curve in the direction sought with a large enough effect in the repeat runs; an effect the other way counts as inactive or inconclusive; also: top concentration of the series differs between compounds; nearly all actives have a fitted effect of over 45% in size). In outline:
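Cytotoxicity counter screen: CellTiter-Glo luminescence (30 min, room temperature) measured in the SBE-bla HEK 293T reporter wells after 5 hr compound treatment at 37 C and the 2 hr substrate step.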

A short description of assay [18]: qHTS assay to identify small molecule agonists of the TGF-beta/Smad signaling pathway (AID 1346859; active = well fitted activation curve with a large enough effect in the signal ratio in the repeat runs, not every such curve was filed as active; the % refers to the signal ratio; also: series mostly up to about 77 µM). In outline: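 Beta-lactamase reporter activity downstream of Smad binding elements was measured in stably transfected HEK 293T cells; compounds were incubated for 5 hr, substrate for 2 hr at room temperature.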
The target in assay [19] is Thyrotropin-releasing hormone receptor (Homo sapiens) (UniProt P34981). The experiment in a line: qHTS assay to identify small molecule antagonists of the thyrotropin-releasing hormone receptor (TRHR) signaling pathway (AID 1346877; active = well fitted inhibition curve with a large enough effect in the repeat runs, not every such curve was filed as active; also: series mostly up to about 51 µM). The procedure, abridged:
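Human TRHR in HEK293 cells; inhibition of the intracellular calcium rise triggered by 1 nM TRH was followed by fluorescence over 3 min. Compounds were run at 15 concentrations, three replicates each.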

Assay [20] concerns the target Estrogen receptor beta (Homo sapiens) (UniProt Q92731). The experiment in a line: qHTS assay to identify small molecule antagonists of the estrogen receptor beta (ER-beta) signaling pathway (AID 1259378; active = well fitted inhibition curve with a large enough effect in the signal ratio in the repeat runs, not every such curve was filed as active; the % refers to the signal ratio). In outline: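 ER-beta-UAS-bla HEK293T cells in 2% charcoal-stripped FBS medium treated with compound plus 1nM final 17-beta-estradiol for 16 hr at 37C. Beta-lactamase reporter read by FRET substrate fluorescence after 2 hours at room temperature.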

SMILES strings stand for the structures. Records with an inconclusive call do not appear. A structure can be active in one record and inactive in another. Active and inactive are the calls of the source. Unless noted, calls follow the shape of the full dose curve.

Chain of Thyrotropin receptor (Homo sapiens) (P16473 whole entry, looked up): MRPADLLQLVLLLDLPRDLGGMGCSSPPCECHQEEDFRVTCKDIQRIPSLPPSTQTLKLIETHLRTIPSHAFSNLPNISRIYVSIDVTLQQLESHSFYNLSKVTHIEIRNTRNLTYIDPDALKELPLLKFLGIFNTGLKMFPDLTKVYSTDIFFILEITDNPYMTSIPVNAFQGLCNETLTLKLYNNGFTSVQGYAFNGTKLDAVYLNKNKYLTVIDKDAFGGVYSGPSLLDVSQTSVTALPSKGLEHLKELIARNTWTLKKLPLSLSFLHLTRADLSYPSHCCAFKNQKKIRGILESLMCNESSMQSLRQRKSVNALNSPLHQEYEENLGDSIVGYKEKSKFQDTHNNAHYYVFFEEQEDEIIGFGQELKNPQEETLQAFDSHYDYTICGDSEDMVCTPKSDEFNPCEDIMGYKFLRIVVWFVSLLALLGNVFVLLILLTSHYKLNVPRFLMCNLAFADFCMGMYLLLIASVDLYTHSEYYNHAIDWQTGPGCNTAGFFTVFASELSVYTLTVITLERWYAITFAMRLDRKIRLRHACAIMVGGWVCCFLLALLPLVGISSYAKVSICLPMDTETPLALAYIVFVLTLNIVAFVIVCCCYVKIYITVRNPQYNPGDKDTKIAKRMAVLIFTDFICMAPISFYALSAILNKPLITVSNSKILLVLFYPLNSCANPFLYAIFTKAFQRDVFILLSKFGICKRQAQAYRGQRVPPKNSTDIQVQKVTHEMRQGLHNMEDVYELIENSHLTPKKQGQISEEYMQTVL
Chain of Androgen receptor (Homo sapiens) (P10275 whole entry, looked up): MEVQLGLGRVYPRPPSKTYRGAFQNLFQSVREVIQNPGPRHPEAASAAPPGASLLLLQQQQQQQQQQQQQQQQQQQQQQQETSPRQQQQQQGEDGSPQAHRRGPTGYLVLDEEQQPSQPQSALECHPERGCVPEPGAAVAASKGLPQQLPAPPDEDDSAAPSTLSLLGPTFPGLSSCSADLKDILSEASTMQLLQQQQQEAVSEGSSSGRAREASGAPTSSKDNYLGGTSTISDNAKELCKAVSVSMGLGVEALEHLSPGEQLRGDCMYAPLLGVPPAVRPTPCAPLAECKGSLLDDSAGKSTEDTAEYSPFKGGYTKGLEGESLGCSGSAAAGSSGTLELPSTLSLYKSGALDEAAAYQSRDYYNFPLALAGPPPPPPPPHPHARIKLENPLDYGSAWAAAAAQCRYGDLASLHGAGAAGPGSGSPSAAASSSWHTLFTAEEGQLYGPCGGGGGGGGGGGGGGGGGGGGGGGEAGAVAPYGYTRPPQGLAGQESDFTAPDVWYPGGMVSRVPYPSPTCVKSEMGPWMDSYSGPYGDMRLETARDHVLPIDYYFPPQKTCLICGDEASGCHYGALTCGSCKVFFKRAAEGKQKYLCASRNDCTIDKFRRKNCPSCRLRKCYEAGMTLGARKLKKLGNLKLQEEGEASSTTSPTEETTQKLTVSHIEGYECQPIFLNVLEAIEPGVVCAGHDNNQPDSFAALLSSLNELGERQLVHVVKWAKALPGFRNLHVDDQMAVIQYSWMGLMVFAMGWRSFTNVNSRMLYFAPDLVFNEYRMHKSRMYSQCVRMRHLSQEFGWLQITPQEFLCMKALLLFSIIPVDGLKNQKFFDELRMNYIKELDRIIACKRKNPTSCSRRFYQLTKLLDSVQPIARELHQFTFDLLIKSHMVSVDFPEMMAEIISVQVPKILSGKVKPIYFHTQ
Chain of Thyrotropin-releasing hormone receptor (Homo sapiens) (P34981 whole entry, looked up): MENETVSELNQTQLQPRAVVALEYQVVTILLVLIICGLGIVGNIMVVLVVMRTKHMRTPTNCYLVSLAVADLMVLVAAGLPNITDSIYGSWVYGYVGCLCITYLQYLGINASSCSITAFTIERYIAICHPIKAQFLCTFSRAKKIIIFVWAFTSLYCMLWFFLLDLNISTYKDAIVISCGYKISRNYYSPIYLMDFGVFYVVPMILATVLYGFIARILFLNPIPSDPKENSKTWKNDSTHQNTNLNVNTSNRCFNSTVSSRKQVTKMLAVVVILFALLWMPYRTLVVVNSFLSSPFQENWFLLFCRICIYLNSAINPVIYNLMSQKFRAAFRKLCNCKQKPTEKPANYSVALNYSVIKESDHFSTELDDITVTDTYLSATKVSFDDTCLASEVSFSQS
Chain of Estrogen receptor beta (Homo sapiens) (Q92731 whole entry, looked up): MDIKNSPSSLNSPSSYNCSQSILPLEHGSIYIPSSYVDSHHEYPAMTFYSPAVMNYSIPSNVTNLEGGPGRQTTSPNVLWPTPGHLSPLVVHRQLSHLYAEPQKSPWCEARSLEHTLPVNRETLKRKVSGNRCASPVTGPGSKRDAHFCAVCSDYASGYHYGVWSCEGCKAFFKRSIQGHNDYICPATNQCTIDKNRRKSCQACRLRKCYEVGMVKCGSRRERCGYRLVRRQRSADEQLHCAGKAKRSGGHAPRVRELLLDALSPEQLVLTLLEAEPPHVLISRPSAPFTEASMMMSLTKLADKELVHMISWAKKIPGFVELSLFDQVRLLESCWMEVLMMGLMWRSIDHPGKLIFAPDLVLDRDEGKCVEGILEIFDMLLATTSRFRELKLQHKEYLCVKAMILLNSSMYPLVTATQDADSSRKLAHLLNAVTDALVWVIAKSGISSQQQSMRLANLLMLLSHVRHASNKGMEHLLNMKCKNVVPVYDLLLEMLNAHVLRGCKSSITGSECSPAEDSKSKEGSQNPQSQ

With `C=CC(=O)OCCCCCCCC(C)C`, the outcome in [1], in [9], in [10], in assay [18] and in assay [19] was inactive. Further, the Potency result in [2], in assay [3], in [4], in assay [5], in assay [6] and in assay [7] was “inactive” each time. Further, the Potency result in [8], in [11], in [12], in [13], in assay [14] and in [15] was “inactive” in each case. Moreover, the Potency entry in assay [16] and in assay [17] was “inactive” in each case.
Take `CN(CCOc1ccc(CC2SC(=O)NC2=O)cc1)c1ccccn1` (stereo unspecified): the call in assay [1], in assay [9], in assay [10] and in assay [18] was inactive. In addition, the Potency entry in assay [2], in [3], in assay [20], in assay [4], in assay [7] and in assay [8] was “inactive” in each case. Besides, the Potency result in [11], in [12], in [14], in [16] and in assay [17] was “inactive” in each case. Further, the Potency in assay [13] is 48.3 µM (active) and inactive.
On to `O=C1CCCCC1`, for which the compound was called inactive in assay [1], in assay [18] and in assay [19]. In addition, the Potency entry in assay [2], in assay [3], in assay [20], in assay [4], in assay [5] and in assay [6] was “inactive” in each case. The Potency entry in assay [7], in assay [8], in assay [11], in [12], in assay [13] and in [14] was “inactive” each time. In addition, the Potency entry in assay [15] and in assay [17] was “inactive” in each case.
Consider `COCC(=O)O`, for which the call in assay [1], in assay [9], in [10] and in assay [18] was inactive. In addition, the Potency in assay [2] was 1.25 µM (active) and inactive. Moreover, the Potency result in assay [3], in [20], in assay [5], in [7], in [8] and in assay [11] was “inactive” throughout. For the same compound, the Potency result in [12], in [13], in assay [14] and in [17] was “inactive” throughout.
In the case of `Clc1cc(Cl)c(Cl)cc1Cl`, the call in assay [1] and in assay [18] was inactive. In addition, the Potency result in [2], in [3], in assay [20], in [4], in assay [5] and in assay [7] was “inactive” each time. Further, the Potency result in [8], in assay [11], in assay [12], in [13], in [14] and in [15] was “inactive” in each case. In addition, the Potency result in assay [16] and in [17] was “inactive” each time.
As to `CC(=O)Nc1ccc(C(=O)O)cc1`, the call in assay [1], in assay [9], in assay [10], in assay [18] and in [19] was inactive. Further, the Potency entry in assay [2], in assay [3], in assay [20], in assay [4], in assay [5] and in assay [7] was “inactive” throughout. The Potency result in [8], in assay [11], in [12], in [13], in [14] and in assay [15] was “inactive” each time. Further, the Potency entry in assay [16] and in assay [17] was “inactive” throughout.
As for `Oc1ccc(OCc2ccccc2)cc1`, the result in [1], in assay [9], in [10], in assay [18] and in assay [19] was inactive. Further, the Potency entry in assay [2], in assay [3], in assay [4], in assay [5], in assay [6] and in assay [7] was “inactive” in each case. Further, the Potency result in [11], in [12], in assay [14], in [15], in assay [16] and in assay [17] was “inactive” throughout. For the same compound, the Potency is 15 µM (active) and inactive in assay [8]; 18.9 µM (active) in assay [13].
